Assay results published in paper PMC7862700, “An all-to-all approach to the identification of sequence-specific readers for epigenetic DNA modifications on cytosine”.

Tests used:
Assay in all cases: DAPPL (digital affinity profiling via proximity ligation, sequencing); 10 mM Tris-HCl pH 7.5, 50 mM NaCl, 1 mM DTT, 4% glycerol, room temperature, 30 min; GST-TFs on glutathione beads, 16-mer random dsDNA library, 0.1% formaldehyde crosslink after washing; high values mean tight binding
FEV = target: T1, FEV (Homo sapiens, UniProt Q99581 1-238); conditions: protein: recombinant; tags: N-terminal GST; dsDNA, one strand shown
T1 sequence: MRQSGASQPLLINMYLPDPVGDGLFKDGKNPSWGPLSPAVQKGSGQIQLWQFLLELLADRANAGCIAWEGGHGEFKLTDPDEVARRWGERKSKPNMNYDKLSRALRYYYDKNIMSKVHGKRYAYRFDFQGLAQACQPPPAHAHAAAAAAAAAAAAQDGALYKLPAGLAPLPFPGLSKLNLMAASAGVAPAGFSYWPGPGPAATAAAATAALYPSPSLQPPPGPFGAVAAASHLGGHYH
Method in brief: (§1)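 The binding signal reported is, for every hexamer, its read frequency for a factor over its read frequency for the tag-only sample. Reads came from pools of yeast-expressed, GST-fused human transcription factors on glutathione beads, barcoded with DNA and mixed with that sample, which were incubated with 200 nmole of a random double-stranded 16-mer DNA library in Tris/NaCl/DTT/glycerol buffer at room temperature for 30 min. After washing, the pools were crosslinked with 0.1% formaldehyde, proximity-ligated with BsaI/T4 ligase for 1 h at 37 °C, PCR-amplified and sequenced on an Illumina NextSeq500.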

ETV5 = ETV5 (Homo sapiens, UniProt P41161 1-510); conditions: protein: recombinant; tags: N-terminal GST; dsDNA, one strand shown
ETV5, sequence (P41161 whole entry): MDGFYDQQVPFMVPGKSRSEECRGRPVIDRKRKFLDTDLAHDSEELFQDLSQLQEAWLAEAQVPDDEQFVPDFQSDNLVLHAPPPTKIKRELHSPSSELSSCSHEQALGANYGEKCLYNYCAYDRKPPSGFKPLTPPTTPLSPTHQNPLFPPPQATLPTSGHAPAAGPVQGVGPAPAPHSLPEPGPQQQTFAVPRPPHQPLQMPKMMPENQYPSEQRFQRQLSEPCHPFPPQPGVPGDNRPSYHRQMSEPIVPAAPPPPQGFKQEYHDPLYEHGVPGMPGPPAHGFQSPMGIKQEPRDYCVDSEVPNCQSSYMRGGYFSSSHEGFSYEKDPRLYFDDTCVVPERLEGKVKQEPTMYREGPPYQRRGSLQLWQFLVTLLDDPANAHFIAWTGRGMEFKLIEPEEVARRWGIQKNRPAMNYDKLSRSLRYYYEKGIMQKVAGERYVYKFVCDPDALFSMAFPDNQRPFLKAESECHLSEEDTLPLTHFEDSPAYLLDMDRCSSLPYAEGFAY
Method in brief: as §1

HSF1 = HSF1 (Homo sapiens, UniProt Q00613 1-529); conditions: protein: recombinant; tags: N-terminal GST; chain copies: 3; dsDNA, one strand shown
HSF1, sequence (Q00613 whole entry): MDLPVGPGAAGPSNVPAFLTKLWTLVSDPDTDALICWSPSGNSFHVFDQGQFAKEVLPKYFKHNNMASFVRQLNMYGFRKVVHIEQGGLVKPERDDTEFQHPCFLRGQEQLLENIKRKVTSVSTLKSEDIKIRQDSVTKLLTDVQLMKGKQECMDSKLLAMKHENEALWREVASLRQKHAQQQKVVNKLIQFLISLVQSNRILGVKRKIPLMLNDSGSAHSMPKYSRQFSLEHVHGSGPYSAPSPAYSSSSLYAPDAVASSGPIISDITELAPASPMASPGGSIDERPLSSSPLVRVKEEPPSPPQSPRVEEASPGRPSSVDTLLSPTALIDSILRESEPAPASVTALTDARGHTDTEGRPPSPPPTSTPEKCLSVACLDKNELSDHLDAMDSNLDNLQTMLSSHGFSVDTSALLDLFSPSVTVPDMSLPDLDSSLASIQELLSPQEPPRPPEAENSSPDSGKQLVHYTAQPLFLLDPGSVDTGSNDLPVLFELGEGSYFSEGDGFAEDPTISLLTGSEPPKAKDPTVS
Method in brief: as §1

SPIC = target: T2, SPIC (Homo sapiens, UniProt Q8N5J4 1-248); conditions: protein: recombinant; tags: N-terminal GST; dsDNA, one strand shown
T2 sequence: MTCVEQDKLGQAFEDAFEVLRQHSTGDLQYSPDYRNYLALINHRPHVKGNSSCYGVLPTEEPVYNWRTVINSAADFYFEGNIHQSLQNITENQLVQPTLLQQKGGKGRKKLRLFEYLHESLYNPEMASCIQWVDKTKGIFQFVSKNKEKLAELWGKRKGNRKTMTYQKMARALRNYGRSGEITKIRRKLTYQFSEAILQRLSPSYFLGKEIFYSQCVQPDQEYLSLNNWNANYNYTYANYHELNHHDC
Method in brief: as §1

ELF4 = ELF4 (Homo sapiens, UniProt Q99607 1-663); conditions: protein: recombinant; tags: N-terminal GST; dsDNA, one strand shown
ELF4, sequence (Q99607 whole entry): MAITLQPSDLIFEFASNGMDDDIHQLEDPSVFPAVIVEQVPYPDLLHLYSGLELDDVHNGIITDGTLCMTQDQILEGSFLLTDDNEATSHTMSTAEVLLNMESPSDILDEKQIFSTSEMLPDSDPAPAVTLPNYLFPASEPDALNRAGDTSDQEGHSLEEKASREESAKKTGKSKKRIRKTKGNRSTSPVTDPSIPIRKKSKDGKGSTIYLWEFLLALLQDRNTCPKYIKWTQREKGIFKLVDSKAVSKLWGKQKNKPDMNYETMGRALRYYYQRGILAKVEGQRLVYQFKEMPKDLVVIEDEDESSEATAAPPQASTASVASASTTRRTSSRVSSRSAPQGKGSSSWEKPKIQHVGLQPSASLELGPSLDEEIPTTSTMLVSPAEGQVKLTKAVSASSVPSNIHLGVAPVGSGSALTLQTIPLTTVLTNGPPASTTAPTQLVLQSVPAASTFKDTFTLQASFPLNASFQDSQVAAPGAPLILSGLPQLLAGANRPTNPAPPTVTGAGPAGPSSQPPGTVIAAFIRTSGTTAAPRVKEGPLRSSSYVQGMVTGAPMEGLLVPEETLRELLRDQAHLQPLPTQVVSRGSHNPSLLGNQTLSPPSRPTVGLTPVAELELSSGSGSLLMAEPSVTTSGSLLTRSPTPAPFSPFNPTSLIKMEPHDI
Method in brief: as §1

ELK4 = target: T3, ELK4 (Homo sapiens, UniProt P28324-2 1-405); conditions: protein: recombinant; tags: N-terminal GST; dsDNA, one strand shown
T3 sequence: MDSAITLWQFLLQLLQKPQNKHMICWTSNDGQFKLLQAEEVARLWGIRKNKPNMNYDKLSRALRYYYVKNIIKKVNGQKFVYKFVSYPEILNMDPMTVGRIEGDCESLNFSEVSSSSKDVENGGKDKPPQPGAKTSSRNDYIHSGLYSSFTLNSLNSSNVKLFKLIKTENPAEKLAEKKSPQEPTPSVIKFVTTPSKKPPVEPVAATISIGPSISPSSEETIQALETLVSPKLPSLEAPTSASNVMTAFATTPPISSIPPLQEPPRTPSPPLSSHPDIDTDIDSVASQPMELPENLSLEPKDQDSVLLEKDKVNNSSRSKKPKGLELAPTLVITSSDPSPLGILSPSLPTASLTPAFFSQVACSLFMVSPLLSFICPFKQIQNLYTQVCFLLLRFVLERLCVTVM
Method in brief: as §1

ETV2 = target: T4, ETV2 (Homo sapiens, UniProt O00321 1-342); conditions: protein: recombinant; tags: N-terminal GST; dsDNA, one strand shown
T4 sequence: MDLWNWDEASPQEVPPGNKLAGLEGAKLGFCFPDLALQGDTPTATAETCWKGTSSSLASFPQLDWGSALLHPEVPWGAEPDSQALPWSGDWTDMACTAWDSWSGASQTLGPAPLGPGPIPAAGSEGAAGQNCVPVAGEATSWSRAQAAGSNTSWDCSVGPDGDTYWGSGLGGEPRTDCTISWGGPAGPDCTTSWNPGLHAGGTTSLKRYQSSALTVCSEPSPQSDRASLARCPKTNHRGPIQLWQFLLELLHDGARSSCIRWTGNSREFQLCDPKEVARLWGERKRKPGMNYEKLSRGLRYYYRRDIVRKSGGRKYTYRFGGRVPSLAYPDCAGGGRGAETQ
Method in brief: as §1

ELF3 = target: T5, ELF3 (Homo sapiens, UniProt P78545 1-371); conditions: protein: recombinant; tags: N-terminal GST; dsDNA, one strand shown
T5 sequence: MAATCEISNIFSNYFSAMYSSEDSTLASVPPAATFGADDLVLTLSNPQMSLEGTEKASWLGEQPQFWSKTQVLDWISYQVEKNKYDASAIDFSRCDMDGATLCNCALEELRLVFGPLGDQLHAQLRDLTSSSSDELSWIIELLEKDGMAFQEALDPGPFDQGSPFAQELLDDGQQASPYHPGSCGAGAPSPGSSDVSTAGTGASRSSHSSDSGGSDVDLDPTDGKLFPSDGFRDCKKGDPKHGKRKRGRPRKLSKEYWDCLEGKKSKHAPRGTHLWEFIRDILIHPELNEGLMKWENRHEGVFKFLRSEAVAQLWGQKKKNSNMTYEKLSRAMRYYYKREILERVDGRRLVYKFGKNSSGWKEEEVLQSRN
Method in brief: as §1

CRX = CRX (Homo sapiens, UniProt O43186 1-299); conditions: protein: recombinant; tags: N-terminal GST; dsDNA, one strand shown
CRX, sequence (O43186 whole entry): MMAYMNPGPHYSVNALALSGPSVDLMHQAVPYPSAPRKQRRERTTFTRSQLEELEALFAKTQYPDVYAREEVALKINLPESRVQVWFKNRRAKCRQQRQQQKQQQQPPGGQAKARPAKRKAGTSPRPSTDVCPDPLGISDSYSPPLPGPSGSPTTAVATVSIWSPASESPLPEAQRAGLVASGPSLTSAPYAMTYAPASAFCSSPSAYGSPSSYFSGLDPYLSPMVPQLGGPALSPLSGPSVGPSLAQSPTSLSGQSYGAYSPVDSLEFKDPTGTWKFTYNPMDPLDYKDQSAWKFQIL
Method in brief: as §1

ETV1 = ETV1 (Homo sapiens, UniProt P50549 1-477); conditions: protein: recombinant; tags: N-terminal GST; dsDNA, one strand shown
ETV1, sequence (P50549 whole entry): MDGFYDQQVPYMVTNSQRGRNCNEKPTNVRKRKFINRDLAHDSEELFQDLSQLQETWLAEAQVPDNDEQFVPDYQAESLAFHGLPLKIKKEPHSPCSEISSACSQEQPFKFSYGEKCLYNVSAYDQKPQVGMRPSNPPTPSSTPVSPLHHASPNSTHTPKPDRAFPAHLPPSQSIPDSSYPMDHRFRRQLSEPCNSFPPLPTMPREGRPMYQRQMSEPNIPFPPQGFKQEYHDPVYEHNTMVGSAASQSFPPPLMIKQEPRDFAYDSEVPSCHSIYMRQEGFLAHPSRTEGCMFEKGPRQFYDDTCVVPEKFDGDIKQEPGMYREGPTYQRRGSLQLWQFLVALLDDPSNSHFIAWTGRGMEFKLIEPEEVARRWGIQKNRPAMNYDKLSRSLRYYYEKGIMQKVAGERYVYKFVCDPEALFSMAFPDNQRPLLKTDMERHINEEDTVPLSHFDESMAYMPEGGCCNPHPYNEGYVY
Method in brief: as §1

ERF = target: T6, ERF (Homo sapiens, UniProt P50548 1-548); conditions: protein: recombinant; tags: N-terminal GST; dsDNA, one strand shown
T6 sequence: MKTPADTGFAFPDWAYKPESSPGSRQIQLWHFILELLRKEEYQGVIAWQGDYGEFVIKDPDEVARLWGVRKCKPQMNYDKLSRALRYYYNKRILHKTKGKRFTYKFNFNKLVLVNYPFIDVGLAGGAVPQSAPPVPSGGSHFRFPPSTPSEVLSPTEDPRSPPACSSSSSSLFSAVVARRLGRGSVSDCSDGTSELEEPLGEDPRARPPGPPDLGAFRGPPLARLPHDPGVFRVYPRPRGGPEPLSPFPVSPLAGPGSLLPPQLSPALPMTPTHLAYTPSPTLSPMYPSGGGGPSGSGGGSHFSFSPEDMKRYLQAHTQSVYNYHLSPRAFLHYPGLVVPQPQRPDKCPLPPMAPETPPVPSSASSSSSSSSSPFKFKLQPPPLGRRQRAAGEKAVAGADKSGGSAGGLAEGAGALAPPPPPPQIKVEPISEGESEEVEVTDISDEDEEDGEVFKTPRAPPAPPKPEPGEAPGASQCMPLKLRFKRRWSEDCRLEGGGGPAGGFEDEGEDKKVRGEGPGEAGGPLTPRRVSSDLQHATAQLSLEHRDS
Method in brief: as §1

ETV3L = target: T7, ETV3L (Homo sapiens, UniProt Q6ZN32 1-361); conditions: protein: recombinant; tags: N-terminal GST; dsDNA, one strand shown
T7 sequence: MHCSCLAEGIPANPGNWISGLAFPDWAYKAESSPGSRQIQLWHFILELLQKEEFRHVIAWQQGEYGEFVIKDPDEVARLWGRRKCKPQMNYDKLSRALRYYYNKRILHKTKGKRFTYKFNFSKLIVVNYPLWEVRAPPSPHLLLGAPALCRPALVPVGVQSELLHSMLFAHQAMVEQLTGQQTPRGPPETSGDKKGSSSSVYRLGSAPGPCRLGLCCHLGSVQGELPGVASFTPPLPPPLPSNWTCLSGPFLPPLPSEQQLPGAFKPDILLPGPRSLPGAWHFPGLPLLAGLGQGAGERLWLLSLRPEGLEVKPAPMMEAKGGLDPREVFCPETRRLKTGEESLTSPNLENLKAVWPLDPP
Method in brief: as §1

ETS2 = target: T8, ETS2 (Homo sapiens, UniProt P15036 1-469); conditions: protein: recombinant; tags: N-terminal GST; dsDNA, one strand shown
T8 sequence: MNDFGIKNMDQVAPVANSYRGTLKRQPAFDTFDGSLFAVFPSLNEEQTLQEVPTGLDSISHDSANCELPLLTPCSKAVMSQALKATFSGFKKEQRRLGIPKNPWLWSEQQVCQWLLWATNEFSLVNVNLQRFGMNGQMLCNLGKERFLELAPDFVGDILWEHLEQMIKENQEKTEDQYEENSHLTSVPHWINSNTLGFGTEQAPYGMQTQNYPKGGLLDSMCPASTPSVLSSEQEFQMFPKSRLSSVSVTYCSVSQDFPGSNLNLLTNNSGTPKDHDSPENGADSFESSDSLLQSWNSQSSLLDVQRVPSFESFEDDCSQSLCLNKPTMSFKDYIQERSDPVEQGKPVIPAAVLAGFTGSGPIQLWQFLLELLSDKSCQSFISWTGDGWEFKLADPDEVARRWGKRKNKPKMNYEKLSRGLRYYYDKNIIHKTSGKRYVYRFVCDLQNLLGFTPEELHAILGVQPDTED
Method in brief: as §1

SPDEF = target: T9, SPDEF (Homo sapiens, UniProt O95238 1-335); conditions: protein: recombinant; tags: N-terminal GST; dsDNA, one strand shown
T9 sequence: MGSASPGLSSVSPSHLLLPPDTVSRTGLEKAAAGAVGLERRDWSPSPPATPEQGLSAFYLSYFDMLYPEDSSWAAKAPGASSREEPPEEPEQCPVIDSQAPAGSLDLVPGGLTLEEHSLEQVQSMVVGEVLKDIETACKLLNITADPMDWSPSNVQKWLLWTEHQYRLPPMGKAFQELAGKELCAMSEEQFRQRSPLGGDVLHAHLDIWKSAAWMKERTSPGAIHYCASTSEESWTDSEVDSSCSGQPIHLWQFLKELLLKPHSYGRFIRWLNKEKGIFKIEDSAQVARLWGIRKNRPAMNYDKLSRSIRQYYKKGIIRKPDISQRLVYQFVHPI
Method in brief: as §1

ETV7 = target: T10, ETV7 (Homo sapiens, UniProt Q9Y603 1-341); conditions: protein: recombinant; tags: N-terminal GST; dsDNA, one strand shown
T10 sequence: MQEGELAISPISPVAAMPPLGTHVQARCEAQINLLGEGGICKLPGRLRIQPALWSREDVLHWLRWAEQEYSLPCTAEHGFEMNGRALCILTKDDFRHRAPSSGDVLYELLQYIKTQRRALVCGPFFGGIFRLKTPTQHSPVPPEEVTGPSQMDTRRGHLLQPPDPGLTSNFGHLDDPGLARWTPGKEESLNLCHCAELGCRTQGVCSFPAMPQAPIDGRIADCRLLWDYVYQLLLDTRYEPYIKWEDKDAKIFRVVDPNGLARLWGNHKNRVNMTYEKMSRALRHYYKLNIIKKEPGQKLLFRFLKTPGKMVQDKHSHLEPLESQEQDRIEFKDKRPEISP
Method in brief: as §1

ELF5 = target: T11, ELF5 (Homo sapiens, UniProt Q9UKW6-2 1-255); conditions: protein: recombinant; tags: N-terminal GST; dsDNA, one strand shown
T11 sequence: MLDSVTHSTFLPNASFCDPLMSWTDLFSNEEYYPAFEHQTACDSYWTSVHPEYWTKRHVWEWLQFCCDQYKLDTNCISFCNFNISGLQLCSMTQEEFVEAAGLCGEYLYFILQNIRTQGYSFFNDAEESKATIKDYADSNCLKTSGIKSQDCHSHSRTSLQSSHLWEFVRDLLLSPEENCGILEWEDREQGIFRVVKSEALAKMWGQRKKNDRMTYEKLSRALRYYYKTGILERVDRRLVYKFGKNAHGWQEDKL
Method in brief: as §1

ETV3 = target: T12, ETV3 (Homo sapiens, UniProt P41162-2 1-143); conditions: protein: recombinant; tags: N-terminal GST; dsDNA, one strand shown
T12 sequence: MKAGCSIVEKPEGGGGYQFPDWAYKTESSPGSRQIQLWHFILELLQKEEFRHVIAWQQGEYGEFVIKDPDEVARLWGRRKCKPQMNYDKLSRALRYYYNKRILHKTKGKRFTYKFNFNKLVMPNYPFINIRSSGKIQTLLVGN
Method in brief: as §1

ETV6 = ETV6 (Homo sapiens, UniProt P41212 1-452); conditions: protein: recombinant; tags: N-terminal GST; dsDNA, one strand shown
ETV6, sequence (P41212 whole entry): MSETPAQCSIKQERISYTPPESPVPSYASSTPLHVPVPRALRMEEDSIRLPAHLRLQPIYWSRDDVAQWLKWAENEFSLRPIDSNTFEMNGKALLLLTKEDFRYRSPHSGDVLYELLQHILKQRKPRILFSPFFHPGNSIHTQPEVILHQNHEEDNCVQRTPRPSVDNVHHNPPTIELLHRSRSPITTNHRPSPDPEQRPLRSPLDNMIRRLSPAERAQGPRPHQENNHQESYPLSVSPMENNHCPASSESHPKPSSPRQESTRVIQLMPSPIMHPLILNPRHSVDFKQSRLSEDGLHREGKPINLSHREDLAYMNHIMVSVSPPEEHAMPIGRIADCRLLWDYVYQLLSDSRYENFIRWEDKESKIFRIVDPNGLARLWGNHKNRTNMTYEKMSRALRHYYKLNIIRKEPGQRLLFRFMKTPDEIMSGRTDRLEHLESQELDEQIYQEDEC
Method in brief: as §1

Sequence: CCACTA
- binding signal (FEV): 1.08 fold enrichment (6-mer frequency, TF over GST control)
- binding signal (ETV5): 1.12 fold enrichment (6-mer frequency, TF over GST control)
- binding signal (HSF1): 1.08 fold enrichment (6-mer frequency, TF over GST control)
- binding signal (SPIC): 1.11 fold enrichment (6-mer frequency, TF over GST control)
- binding signal (ELF4): 1.11 fold enrichment (6-mer frequency, TF over GST control)
- binding signal (ELK4): 1.06 fold enrichment (6-mer frequency, TF over GST control)
- binding signal (ETV2): 1.14 fold enrichment (6-mer frequency, TF over GST control)
- binding signal (ELF3): 1.1 fold enrichment (6-mer frequency, TF over GST control)
- binding signal (CRX): 1.12 fold enrichment (6-mer frequency, TF over GST control)
- binding signal (ETV1): 1.03 fold enrichment (6-mer frequency, TF over GST control)
- binding signal (ERF): 1.11 fold enrichment (6-mer frequency, TF over GST control)
- binding signal (ETV3L): 1.13 fold enrichment (6-mer frequency, TF over GST control)
- binding signal (ETS2): 1.14 fold enrichment (6-mer frequency, TF over GST control)
- binding signal (SPDEF): 1.09 fold enrichment (6-mer frequency, TF over GST control)
- binding signal (ETV7): 1.04 fold enrichment (6-mer frequency, TF over GST control)
- binding signal (ELF5): 1.06 fold enrichment (6-mer frequency, TF over GST control)
- binding signal (ETV3): 1.03 fold enrichment (6-mer frequency, TF over GST control)
- binding signal (ETV6): 1.07 fold enrichment (6-mer frequency, TF over GST control)
